Records with an inconclusive call do not appear. The source made the active and inactive calls. Unless noted, calls follow the shape of the dose curve; as a rule, active = well fitted curve in the direction sought with a large enough effect in the repeat runs; inconclusive = weak or mixed curves; inactive = no such curve, though single readings can be large; an effect the other way counts as inactive or inconclusive.
How the values were obtained:
[1] = qHTS assay to identify small molecule agonists of the estrogen receptor alpha (ER-alpha) signaling pathway in the presence of an antagonist - cell viability counter screen (AID 1259386);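 also: series mostly up to about 92 µM; cells exposed to compounds for 22 h at 37 °C before the viability read; nearly all actives have a fitted effect of over 30% in size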
Procedure, shortened: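 ICI-182,780 at 10.0nM final accompanies the compound titration (15 concentrations, 22hr, 37C) on VM7Luc4E2 cells. The CellTiter-Fluor fluorescence readout runs in the same wells as the luciferase assay.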

[2] = molecular target: Progesterone receptor (Homo sapiens) (UniProt P06401); test: qHTS assay to identify small molecule agonists of the progesterone receptor (PR) signaling pathway (AID 1346784; calls by dose curve; also: nearly all actives have a fitted effect of over 30% in size)
Chain of Progesterone receptor (Homo sapiens) (P06401 whole entry, looked up): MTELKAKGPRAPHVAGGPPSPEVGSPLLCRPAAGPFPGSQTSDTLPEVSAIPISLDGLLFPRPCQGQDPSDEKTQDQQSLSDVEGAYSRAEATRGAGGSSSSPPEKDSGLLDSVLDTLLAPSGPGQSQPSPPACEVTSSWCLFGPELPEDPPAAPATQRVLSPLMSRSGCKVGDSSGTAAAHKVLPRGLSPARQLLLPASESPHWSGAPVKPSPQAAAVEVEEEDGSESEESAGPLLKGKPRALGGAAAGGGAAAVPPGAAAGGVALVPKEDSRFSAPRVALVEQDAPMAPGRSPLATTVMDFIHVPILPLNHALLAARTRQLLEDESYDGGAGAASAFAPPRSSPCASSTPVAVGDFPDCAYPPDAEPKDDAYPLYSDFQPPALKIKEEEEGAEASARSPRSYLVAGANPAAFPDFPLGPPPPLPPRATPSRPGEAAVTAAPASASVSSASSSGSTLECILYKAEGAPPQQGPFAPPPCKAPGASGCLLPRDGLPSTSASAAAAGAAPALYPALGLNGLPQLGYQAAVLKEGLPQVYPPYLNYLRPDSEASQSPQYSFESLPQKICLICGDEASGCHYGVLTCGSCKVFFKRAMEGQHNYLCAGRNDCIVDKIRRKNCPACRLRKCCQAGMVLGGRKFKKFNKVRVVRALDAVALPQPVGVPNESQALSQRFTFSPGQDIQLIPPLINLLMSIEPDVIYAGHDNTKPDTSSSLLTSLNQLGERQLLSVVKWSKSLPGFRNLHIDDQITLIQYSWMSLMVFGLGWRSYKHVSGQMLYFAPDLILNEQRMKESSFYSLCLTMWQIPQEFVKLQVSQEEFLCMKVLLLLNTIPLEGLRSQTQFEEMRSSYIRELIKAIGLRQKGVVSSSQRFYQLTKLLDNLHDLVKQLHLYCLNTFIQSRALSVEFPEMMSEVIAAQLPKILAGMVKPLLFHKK
Procedure, shortened: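 HEK 293T PR-UAS-bla reporter cells, 2% charcoal-stripped FBS; 6 hr settle at 37C/5% CO2, compound (DMSO) 16 hr, LiveBLAzer B/G FRET substrate 2 hr RT, fluorescence intensity read.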

[3] = molecular target: Progesterone receptor (Homo sapiens) (UniProt P06401); test: qHTS assay to identify small molecule antagonists of the progesterone receptor (PR) signaling pathway (AID 1346795; active = well fitted inhibition curve with a large enough effect in the signal ratio in the repeat runs, not every such curve was filed as active; the % refers to the signal ratio; also: potency is read from the fitted curve at half-maximal effect)
Procedure, shortened: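 Beta-lactamase reporter, HEK293T PR-UAS-bla line; 2% charcoal-stripped FBS; 6 hr pre-incubation, 37C/5% CO2. Compound + R5020 1 nM final, 16 hr. LiveBLAzer B/G FRET substrate, 2 hr RT; fluorescence intensity read.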

[4] = qHTS assay to identify small molecule antagonists of the progesterone receptor (PR) signaling pathway - cell viability counter screen (AID 1346798); also: series mostly up to about 92 µM; nearly all actives have a fitted effect of over 50% in size
Procedure, shortened: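 Luminescence readout (CellTiter-Glo, 30 min, RT) of viability in PR-UAS-bla HEK293T cells exposed to compound and R5020 agonist for 16 hr at 37C, 5% CO2; run in the same wells as the beta-lactamase reporter read.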

[5] = qHTS assay to identify small molecule agonists of the progesterone receptor (PR) signaling pathway - cell viability counter screen (AID 1346799; calls by dose curve; also: nearly all actives have a fitted effect of over 45% in size)
Procedure, shortened: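 HEK293T PR-UAS-bla, 3,000 cells/well, 2% charcoal-stripped FBS; 6 h settle, compound 16 h at 37C/5% CO2; LiveBLAzer 2 h RT, then CellTiter-Glo 30 min RT, luminescence read.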

[6] = qHTS assay to identify small molecule antagonists of the TGF-beta/Smad signaling pathway - cell viability counter screen (AID 1346824); also: nearly all actives have a fitted effect of over 50% in size
Procedure, shortened: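 Cytotoxicity counter-screen run in the same wells as the beta-lactamase Smad reporter read: CellTiter-Glo luminescence after 30 min at room temperature. HEK 293T SBE-bla cells had 5 hr compound exposure at 37 C with TGF-beta1 (0.25 ng/mL stock).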

[7] = qHTS assay to identify small molecule agonists of the TGF-beta/Smad signaling pathway - cell viability counter screen (AID 1346829); also: top concentration of the series differs between compounds; nearly all actives have a fitted effect of over 45% in size
Procedure, shortened: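 Tox21 qHTS format: SBE-bla HEK 293T cells treated with DMSO-dissolved compounds for 5 hr; CellTiter-Glo luminescence after 30 min at room temperature.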

[8] = qHTS assay to identify small molecule agonists of the TGF-beta/Smad signaling pathway (AID 1346859; active = well fitted activation curve with a large enough effect in the signal ratio in the repeat runs, not every such curve was filed as active; the % refers to the signal ratio; also: series mostly up to about 77 µM)
Procedure, shortened: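 Read-out: fluorescence at 460 and 530 nm (405 nm excitation) after a 2 hr room-temperature incubation with beta-lactamase FRET substrate. SBE-bla HEK 293T cells had been treated with test compounds for 5 hr at 37 C.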

[9] = Human pregnane X receptor (PXR) small molecule agonists, qHTS cell viability counter screen (AID 1346977); also: nearly all actives have a fitted effect of over 50% in size
Procedure, shortened: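 Fluorescence read-out (CellTiter-Fluor) of viability in PXR-Luc HepG2 cells, multiplexed with the luciferase agonist read. Compounds in DMSO added after 5hr plating; 24hr total exposure at 37C, 5% CO2.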

[10] = Caspase-3/7 induction in HepG2 cells by small molecules, qHTS assay (AID 1346978); also: nearly all actives have a fitted effect of over 15% in size
Procedure, shortened: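 Caspase-3/7 induction was measured by Caspase-Glo 3/7 luminescence (30 min, room temperature) after a 17 hr compound exposure of wild-type HepG2 cells seeded at 2,000 per well and pre-incubated 5 hr.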

[11] = Caspase-3/7 induction in CHO-K1 cells by small molecules, qHTS cell viability counter screen (AID 1346979); also: nearly all actives have a fitted effect of over 35% in size; also: potency is read from the fitted curve at half-maximal effect
Procedure, shortened: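 CHO-K1 wt, 1,500 cells/well; 5hr pre-incubation 37C/5% CO2; compound pin transfer (DMSO); 16hr exposure; CellTiter-Fluor added, 1hr, fluorescence read.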

[12] = Caspase-3/7 induction in CHO-K1 cells by small molecules, qHTS assay (AID 1346980); also: nearly all actives have a fitted effect of over 15% in size
Procedure, shortened: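 Luminescent Caspase-Glo 3/7 read (30min, room temperature) quantified apoptosis induction. Cells were wild-type CHO-K1, treated with compound for 17hr at 37 C and 5% CO2.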

[13] = molecular target: Nuclear receptor subfamily 1 group I member 2 (Homo sapiens) (UniProt O75469); test: Human pregnane X receptor (PXR) small molecule agonists, qHTS assay (AID 1346982); also: nearly all actives have a fitted effect of over 35% in size; also: potency is read from the fitted curve at half-maximal effect
Chain of Nuclear receptor subfamily 1 group I member 2 (Homo sapiens) (O75469 whole entry, looked up): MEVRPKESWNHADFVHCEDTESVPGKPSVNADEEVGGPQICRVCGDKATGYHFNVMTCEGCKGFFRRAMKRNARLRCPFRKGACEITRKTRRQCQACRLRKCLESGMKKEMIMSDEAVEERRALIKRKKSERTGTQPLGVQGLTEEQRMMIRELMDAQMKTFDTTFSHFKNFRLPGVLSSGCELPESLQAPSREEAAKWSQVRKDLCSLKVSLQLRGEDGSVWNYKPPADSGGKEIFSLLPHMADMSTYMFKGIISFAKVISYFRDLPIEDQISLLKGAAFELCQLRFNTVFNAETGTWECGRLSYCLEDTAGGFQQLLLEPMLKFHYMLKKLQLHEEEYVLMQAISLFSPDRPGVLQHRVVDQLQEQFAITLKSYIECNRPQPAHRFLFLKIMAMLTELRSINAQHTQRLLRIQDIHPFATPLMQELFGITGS
Procedure, shortened: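 We seeded PXR-Luc HepG2 cells in assay medium containing 5% charcoal-stripped FBS, added compounds 5 hr later, incubated 24 hr, and read luminescence with ONE-Glo reagent.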

[14] = molecular target: Acetylcholinesterase (Homo sapiens) (UniProt P22303); test: Acetylcholinesterase (AChE) small molecule antagonists: colormetric cell-based qHTS assay (AID 1347395; calls by dose curve; also: nearly all actives have a fitted effect of over 30% in size; also: potency is read from the fitted curve at half-maximal effect)
Chain of Acetylcholinesterase (Homo sapiens) (P22303 whole entry, looked up): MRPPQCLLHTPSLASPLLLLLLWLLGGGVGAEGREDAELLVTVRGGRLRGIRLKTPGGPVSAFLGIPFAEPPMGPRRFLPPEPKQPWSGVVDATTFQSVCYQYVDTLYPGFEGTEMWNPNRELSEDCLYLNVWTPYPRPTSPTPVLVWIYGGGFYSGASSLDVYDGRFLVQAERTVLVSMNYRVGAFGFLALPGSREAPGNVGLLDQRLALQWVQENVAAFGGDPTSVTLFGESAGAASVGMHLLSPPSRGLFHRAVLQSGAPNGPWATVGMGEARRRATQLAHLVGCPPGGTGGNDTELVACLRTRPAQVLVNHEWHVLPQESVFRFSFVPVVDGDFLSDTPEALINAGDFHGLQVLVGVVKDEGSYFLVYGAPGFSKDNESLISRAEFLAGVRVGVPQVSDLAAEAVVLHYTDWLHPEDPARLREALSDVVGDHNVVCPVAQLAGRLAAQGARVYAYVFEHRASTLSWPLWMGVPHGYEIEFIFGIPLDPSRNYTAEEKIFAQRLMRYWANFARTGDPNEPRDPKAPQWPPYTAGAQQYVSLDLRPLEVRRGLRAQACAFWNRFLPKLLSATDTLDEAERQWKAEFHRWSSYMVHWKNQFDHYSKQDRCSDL
Procedure, shortened: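 SH-SY5Y cells; cpd 30 min 37 C; + DTNB/acetylthiocholine, 90 min 37 C; colorimetric thiocholine read; qHTS.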

[15] = molecular target: Acetylcholinesterase (Homo sapiens) (UniProt P22303); test: Acetylcholinesterase (AChE) small molecule antagonists: enzyme-based qHTS assay (AID 1347397; calls by dose curve; also: nearly all actives have a fitted effect of over 55% in size); settings: Potency: AChE enzyme activity inhibition
Procedure, shortened: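 Absorbance-based detection of thiocholine with DTNB served as the read-out. Recombinant human AChE was exposed to compound for 30 min at RT before a 10 min RT incubation with acetylthiocholine.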

[16] = Caspase-3/7 induction in HepG2 cells by small molecules, qHTS cell viability counter screen (AID 1346981); also: series mostly up to about 92 µM; nearly all actives have a fitted effect of over 30% in size
Procedure, shortened: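 Multiplexed with the caspase-3/7 assay: HepG2 cells, 16 hr compound treatment, CellTiter-Fluor viability detection by fluorescence.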

[17] = molecular target: Thyrotropin-releasing hormone receptor (Homo sapiens) (UniProt P34981); test: qHTS assay to identify small molecule antagonists of the thyrotropin-releasing hormone receptor (TRHR) signaling pathway (AID 1346877; active = well fitted inhibition curve with a large enough effect in the repeat runs, not every such curve was filed as active; also: series mostly up to about 51 µM)
Chain of Thyrotropin-releasing hormone receptor (Homo sapiens) (P34981 whole entry, looked up): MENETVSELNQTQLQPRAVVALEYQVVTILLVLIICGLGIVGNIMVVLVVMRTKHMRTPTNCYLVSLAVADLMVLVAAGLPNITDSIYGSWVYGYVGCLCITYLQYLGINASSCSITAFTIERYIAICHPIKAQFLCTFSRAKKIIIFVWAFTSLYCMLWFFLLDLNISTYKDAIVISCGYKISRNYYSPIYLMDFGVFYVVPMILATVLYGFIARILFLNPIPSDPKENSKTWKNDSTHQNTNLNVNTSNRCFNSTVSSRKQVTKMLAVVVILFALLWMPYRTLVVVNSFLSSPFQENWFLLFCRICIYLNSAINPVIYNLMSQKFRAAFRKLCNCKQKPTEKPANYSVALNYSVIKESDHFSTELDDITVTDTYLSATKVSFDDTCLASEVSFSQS
Procedure, shortened: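 Screening used HEK293 cells engineered with TRHR, with a brief 5 min room-temperature compound exposure preceding addition of TRH to 1 nM. The read-out was kinetic calcium-dye fluorescence, concentration-response from 15 doses in triplicate.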

[18] = molecular target: Thyrotropin-releasing hormone receptor (Homo sapiens) (UniProt P34981); test: qHTS assay to identify small molecule agonists of the thyrotropin-releasing hormone receptor (TRHR) signaling pathway (AID 1346891; calls by dose curve;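 also: HEK293 cells expressing TRHR with calcium dye readout; series mostly up to about 58 µM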)
Procedure, shortened: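 HEK293/TRHR cells, 1500 per well, 18 h 37 °C; Ca dye 2 h 37 °C; pin-tool compound addition (agonist mode); kinetic fluorescence 3 min, 1 s reads; 15 concentrations, triplicate.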

Measured: Potency

ClCc1ccccc1
active: [13] 60.8 µM
not listed: [16] | [17] | [18]
inactive: all other assays above

CC/C(=N\OC/C=C/Cl)C1=C(O)CC(C2CCOCC2)CC1=O (stereo not drawn)
not listed: [17] | [18]
inactive: all other assays above

O=C(CBr)Nc1ccc(Cl)cc1C(=O)c1ccccc1F
not listed: [3] | [13]
inactive: all other assays above

OC(c1ccc(Cl)cc1)(c1ccc(Cl)cc1)c1cccnc1
active: [3] 17.2 µM | [11] 61.1 µM | [13] 61.1 µM
not listed: [4] | [5] | [7] | [9]
inactive: all other assays above

Clc1cccc2ccccc12
not listed: [3] | [17]
inactive: all other assays above

CC(=O)c1cc2c(cc1C)C(C)(C)C(C)CC2(C)C (stereo not drawn)
not listed: [3] | [5] | [10] | [11] | [12] | [13] | [17]
inactive: all other assays above

CCO[C@H]1O[C@@H]2OC3(C)CC[C@H]4[C@H](C)CC[C@@H]([C@H]1C)[C@@]24OO3
active: [11] 0.266 µM
not listed: [3]
inactive: all other assays above

CCCCCCCCCCOC(=O)c1ccccc1C(=O)OCCCCCCCCCC
not listed: [3]
inactive: all other assays above

CCCCN(N=O)C(=N)N[N+](=O)[O-]
active: [11] 62.4 µM
not listed: [3] | [9] | [16]
inactive: all other assays above

ClCc1cccc(Cl)c1
not listed: [3]
inactive: all other assays above

CCOP(=S)(OCC)SCSCC
active: [14] 63.3 µM
not listed: [3]
inactive: all other assays above

Cc1ccccc1CCl
not listed: [3] | [17]
inactive: all other assays above

C=CC(C)=O
not listed: [3] | [17]
inactive: all other assays above

Reference: PubChem BioAssay (Tox21)
